The whole screen tested about 310,000 compounds, of which about 14,000 (4.5%) showed an effect of 50% or more. Effects have a minus sign here. Only a selection was taken, and strong results are over-represented in it overall.
biological target: human ether-à-go-go-related gene (hERG) potassium channel (human, UniProt Q12809); experiment: primary screen, population patch clamp on CHO cells stably expressing hERG; higher = less effect of the substance
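Further: peak tail current of the secondary pulse compared with the same well before compound.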

human ether-à-go-go-related gene (hERG) potassium channel, sequence (Q12809 whole entry, looked up): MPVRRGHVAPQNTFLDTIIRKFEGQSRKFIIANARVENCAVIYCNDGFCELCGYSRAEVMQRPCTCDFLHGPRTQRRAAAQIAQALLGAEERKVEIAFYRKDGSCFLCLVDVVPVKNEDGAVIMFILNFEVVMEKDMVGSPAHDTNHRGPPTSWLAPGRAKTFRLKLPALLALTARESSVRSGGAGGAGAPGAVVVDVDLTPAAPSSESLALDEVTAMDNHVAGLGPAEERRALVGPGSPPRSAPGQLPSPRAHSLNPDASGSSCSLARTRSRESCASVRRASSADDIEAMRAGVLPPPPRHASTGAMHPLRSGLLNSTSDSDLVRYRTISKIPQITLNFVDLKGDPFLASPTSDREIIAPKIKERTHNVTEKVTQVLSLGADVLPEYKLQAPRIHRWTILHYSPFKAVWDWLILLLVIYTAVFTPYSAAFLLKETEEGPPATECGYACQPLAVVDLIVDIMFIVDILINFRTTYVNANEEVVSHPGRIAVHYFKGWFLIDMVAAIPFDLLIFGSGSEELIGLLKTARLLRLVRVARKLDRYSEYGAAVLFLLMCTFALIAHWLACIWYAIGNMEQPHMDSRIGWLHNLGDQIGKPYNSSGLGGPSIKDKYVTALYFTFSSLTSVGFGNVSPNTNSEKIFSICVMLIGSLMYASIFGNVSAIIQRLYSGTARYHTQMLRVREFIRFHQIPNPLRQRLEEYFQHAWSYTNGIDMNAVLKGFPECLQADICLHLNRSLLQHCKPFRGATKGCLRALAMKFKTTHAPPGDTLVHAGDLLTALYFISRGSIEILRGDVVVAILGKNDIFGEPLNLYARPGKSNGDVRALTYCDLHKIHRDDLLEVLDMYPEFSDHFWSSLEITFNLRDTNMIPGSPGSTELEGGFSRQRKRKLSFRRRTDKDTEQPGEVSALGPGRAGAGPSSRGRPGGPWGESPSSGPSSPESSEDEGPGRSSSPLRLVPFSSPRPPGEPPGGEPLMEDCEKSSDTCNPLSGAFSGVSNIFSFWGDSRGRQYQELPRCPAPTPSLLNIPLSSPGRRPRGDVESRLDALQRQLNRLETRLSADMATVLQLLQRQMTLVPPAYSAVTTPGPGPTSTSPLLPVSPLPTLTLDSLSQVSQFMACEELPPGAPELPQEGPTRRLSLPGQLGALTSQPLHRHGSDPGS

SMILES	hERG current change (%, negative = inhibition) at 10uM [%]
COc1ccc(CN2CCCC(C(=O)c3cccc(OC(C)C)c3)C2)cc1Cn1cccn1 (stereo not drawn)	-69.9
COc1ccc(CC2(CO)CCN(Cc3cccnc3)CC2)cc1	-40.3
COc1cc2c(cc1OC)CN(C(=O)c1cc(C3CC3)nn1-c1ccccc1)CC2	-56.2
CCc1ccc(NC(=O)c2ccc(C3SCC(=O)N3CCc3ccccc3)cc2)cc1 (stereo not drawn)	6.22
CCCN(C(=O)Cn1ncc2c(=O)oc3ccccc3c21)c1cccc(C)c1	-54.3
O=C(CN1C2CCCC1CC(NC(=O)c1ccccc1)C2)Nc1ccccc1C(F)(F)F (stereo not drawn)	6.14
OCCCc1nc2ccccc2n1Cc1ccccc1	7.46
COc1ccc(Cl)cc1NC(=O)CSc1nnc(-c2ccncc2)n1CC1CCCO1 (stereo not drawn)	-28.2
CCOc1ccc(C(=O)Nc2nnc(SCC(=O)NCC3CCCO3)s2)cc1OCC (stereo not drawn)	9.52
CCOC(=O)C1CCN(CCC(=O)Nc2ccc(F)cc2)CC1	-31
Cc1ccsc1CNn1cnnc1SCc1ccc(Cl)cc1	13
O=C(NCCc1ccc(Cl)cc1)C1CCCN(S(=O)(=O)N2CCCCCC2)C1 (stereo not drawn)	-18.7
CN1CCCC(OC(=O)COc2ccccc2)C1.Cl (stereo not drawn)	10.4
Cc1cc(C)n(C(=O)CNC(=O)C2COc3ccccc3O2)n1 (stereo not drawn)	14.5
COc1ccc(N2C(=O)CC(N3CCN(S(=O)(=O)c4cc(C)ccc4C)CC3)C2=O)cc1 (stereo not drawn)	-6.8
CC(C(=O)NCc1ccccc1Cl)n1cc([N+](=O)[O-])cn1 (stereo not drawn)	4.65
Cc1ccc(-n2ncc(C(=O)NCC3CCN(C4CCCC4)C3)c2C2CCN(C(=O)OC(C)(C)C)CC2)cc1 (stereo not drawn)	-20.4
O=C(COC(=O)/C=C/C(=O)N1CCN(c2ccccc2)CC1)NCc1ccc(F)cc1	-8.17
Cc1ccc(N(CC(=O)NCCSc2nc3ccccc3s2)S(=O)(=O)c2ccccc2)c(C)c1	-42.1
CC(=O)NCCn1c(SCc2ccc(C)cc2)nc2ccccc2c1=O	-31.2
Cc1ccc2nc(-c3ccncc3)cc(C(=O)Nc3ccc4c(c3)OCCO4)c2c1	3.46
CCc1ccc(NC(=O)NCC2CCN(Cc3cccc(Cl)c3)CC2)cc1	-82.9
CCOC(=O)C1(Cc2ccccc2C(F)(F)F)CCN(C2CCSC2)CC1 (stereo not drawn)	-25.2

SMILES	hERG current change (%, negative = inhibition) at 10uM [%]
O=C(Nc1cccc(Cl)c1)N1CCN(C/C=C/c2ccccc2)CC1	-68.5
CC(C)COP(=O)(OCC(C)C)C(O)c1ccccc1F (stereo not drawn)	-1.27
Oc1c(CN2CCOCC2)cc(-c2ccccc2)cc1CN1CCOCC1	-12.7
O=C(Cn1c(=O)n(Cc2ccco2)c(=O)c2c3c(sc21)CCCC3)Nc1ccccc1	18
CCOC(=O)CSc1ncnc2c1sc1nc(N3CCOCC3)c3c(c12)CCCC3	12.7
CCOC(=O)N1CCN(CC(O)COc2ccc(-c3ccccc3)cc2)CC1.Cl (stereo not drawn)	-60.3
CN(C(=O)CSc1nc2cc([N+](=O)[O-])ccc2n1-c1ccc(F)cc1)C1CCS(=O)(=O)C1 (stereo not drawn)	2.56
CC(C)(C)c1ccc(OCCC(=O)Nc2cccc(S(=O)(=O)N3CCCCC3)c2)cc1	16.4
CC(=O)Nc1ccc(Nc2cc(C)c3ccccc3n2)cc1	-27.4
CC(=O)c1cccc(NC(=O)C(NC(C)C)c2ccccc2)c1 (stereo not drawn)	10.5
COc1ccc(-c2cc(-c3ccc(F)cc3)nc(N3CCN(C)CC3)n2)cc1	-3.88
Cc1oc(-c2ccccc2F)nc1CN1CCC(C(=O)NC2CC2)CC1	-34.3
O=C(NO)c1ccc(OC(F)F)cc1	7.91
COCCNC(=O)c1cccc(OC2CCN(Cc3ccc(C(=O)OC)cc3)CC2)c1	-40.5
O=C(NCc1ccccc1)c1cccn(Cc2ccccc2)c1=O	-29.3
NC(=O)c1ccc(NC(=O)COC(=O)C(Cc2ccccc2)NC(=O)c2ccccc2)cc1 (stereo not drawn)	-53
Cc1nc(SCC(=O)O)c(C#N)c2c1CCCC2	-10.9
COc1ccc(C(=O)N/C(=C/c2ccco2)C(=O)NCc2ccco2)cc1	-30.1
Cc1nn(C)cc1/C=N/NC(=O)c1sc2ccccc2c1Cl	-6.47
Cc1ccc(S(=O)(=O)Nc2ccccc2/C=N/c2nc3ccccc3n2C)cc1	-13.5
N=C1C(c2ccccc2)=C(O)CN1Cc1ccco1	6.39
O=C(CCC(=O)OCC(=O)c1ccc([N+](=O)[O-])cc1)NC1CCCCC1	-0.724
